Test results: PMC5700166

The sequences below were run against T1, GST-Ap-NF-kB RHD (Exaiptasia pallida (Aiptasia), UniProt A0A913YAJ5 2-422) (assay: protein-binding microarray (PBM); PBM: ~300 nM protein, 6 mM HEPES pH 7.8, 80 mM KCl, 0.5 mM EDTA, 0.5 mM EGTA, 6% glycerol, 35 ng/ul poly-dIdC, 1% milk, 1 h, room temperature; Ap Aiptasia and Nv Nematostella (sea anemones) / Co Capsaspora / Aq Amphimedon (sponge) / Dm Drosophila / Hu human; RHD is the Rel homology domain; high values mean tight binding). Conditions: dsDNA, one strand shown.
T1 sequence: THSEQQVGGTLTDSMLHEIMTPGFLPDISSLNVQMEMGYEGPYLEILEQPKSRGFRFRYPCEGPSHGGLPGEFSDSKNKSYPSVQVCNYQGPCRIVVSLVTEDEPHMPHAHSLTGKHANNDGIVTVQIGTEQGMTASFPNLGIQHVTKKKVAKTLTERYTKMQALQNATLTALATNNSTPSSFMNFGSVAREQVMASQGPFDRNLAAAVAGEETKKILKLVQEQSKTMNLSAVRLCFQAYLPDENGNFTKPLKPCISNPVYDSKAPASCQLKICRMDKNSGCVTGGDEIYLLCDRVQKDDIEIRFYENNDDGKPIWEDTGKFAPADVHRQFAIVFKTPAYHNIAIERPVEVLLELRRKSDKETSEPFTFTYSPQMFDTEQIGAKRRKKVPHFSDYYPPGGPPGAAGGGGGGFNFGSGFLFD

Question: How did the binding signal turn out when “CCGATTAACATCAATAAAATCCCTGATGTTAATCGGGTCTTGATTCGCTTGACGCTGCTG” was run?
Answer: 4.23 z-score

Question: “CCGATTAACATCAGAAACTCCCATGATGTTAATCGGGTCTTGATTCGCTTGACGCTGCTG” was tested. Which binding signal did it give?
Answer: 3.34 z-score

Question: How did the binding signal turn out when “CCGATTAACATCAGGGACTTCCATGATGTTAATCGGGTCTTGATTCGCTTGACGCTGCTG” was run?
Answer: 5.02 z-score

Question: For “CCGATTAACATCAGGAAAGCACCTGATGTTAATCGGGTCTTGATTCGCTTGACGCTGCTG”, which binding signal is on record?
Answer: 2.85 z-score

Question: Which binding signal does the source give for “CCGATTAACATCAAGGAAGTCCCTGATGTTAATCGGGTCTTGATTCGCTTGACGCTGCTG” here?
Answer: 5.76 z-score

Question: Which binding signal does the source give for “CCGATTAACATCAGGGAAGGCCCTGATGTTAATCGGGTCTTGATTCGCTTGACGCTGCTG” here?
Answer: 4.52 z-score

Question: “CCGATTAACATCAGGAGAGCCCCTGATGTTAATCGGGTCTTGATTCGCTTGACGCTGCTG” was tested. Which binding signal did it give?
Answer: 3.65 z-score

Question: How did the binding signal turn out when “CCGATTAACATCAAGGGACTTTCTGATGTTAATCGGGTCTTGATTCGCTTGACGCTGCTG” was run?
Answer: 7.14 z-score

Question: “CCGATTAACATCAGGGAGGCCCCTGATGTTAATCGGGTCTTGATTCGCTTGACGCTGCTG” was tested. Which binding signal did it give?
Answer: 5.52 z-score

Question: For “CCGATTAACATCAGGGGACTTCATGATGTTAATCGGGTCTTGATTCGCTTGACGCTGCTG”, which binding signal is on record?
Answer: 6.7 z-score

Question: “CCGATTAACATCAGGGACTTCACTGATGTTAATCGGGTCTTGATTCGCTTGACGCTGCTG” was tested. Which binding signal did it give?
Answer: 3.82 z-score

Question: For “CCGATTAACATCAAAGAAGTCCCTGATGTTAATCGGGTCTTGATTCGCTTGACGCTGCTG”, which binding signal is on record?
Answer: 5.78 z-score

Question: Which binding signal does the source give for “CCGATTAACATCAAAAAGCCCCTTGATGTTAATCGGGTCTTGATTCGCTTGACGCTGCTG” here?
Answer: 7.33 z-score

Question: For “CCGATTAACATCAGAAATTACCCTGATGTTAATCGGGTCTTGATTCGCTTGACGCTGCTG”, which binding signal is on record?
Answer: 3.88 z-score

Question: Which binding signal does the source give for “CCGATTAACATCAGGGCTCCCCATGATGTTAATCGGGTCTTGATTCGCTTGACGCTGCTG” here?
Answer: 2.59 z-score

Question: “CCGATTAACATCAAAAATGCCCCTGATGTTAATCGGGTCTTGATTCGCTTGACGCTGCTG” was tested. Which binding signal did it give?
Answer: 4.41 z-score

Question: How did the binding signal turn out when “CCGATTAACATCAGGAAAGTCCCTGATGTTAATCGGGTCTTGATTCGCTTGACGCTGCTG” was run?
Answer: 7.69 z-score

Question: How did the binding signal turn out when “CCGATTAACATCACGGGATTACCTGATGTTAATCGGGTCTTGATTCGCTTGACGCTGCTG” was run?
Answer: 3.75 z-score

Question: “CCGATTAACATCAGGGTTTCACCTGATGTTAATCGGGTCTTGATTCGCTTGACGCTGCTG” was tested. Which binding signal did it give?
Answer: 1.51 z-score

Question: With “CCGATTAACATCAGAAAAATACCTGATGTTAATCGGGTCTTGATTCGCTTGACGCTGCTG” as the sequence, how does the binding signal read?
Answer: 1.31 z-score

Question: Which binding signal does the source give for “CCGATTAACATCACGGTAATTCCTGATGTTAATCGGGTCTTGATTCGCTTGACGCTGCTG” here?
Answer: 1.42 z-score

Question: With “CCGATTAACATCAAAATACCCCTTGATGTTAATCGGGTCTTGATTCGCTTGACGCTGCTG” as the sequence, how does the binding signal read?
Answer: 6.2 z-score

Question: “CCGATTAACATCAGGGACATCCCTGATGTTAATCGGGTCTTGATTCGCTTGACGCTGCTG” was tested. Which binding signal did it give?
Answer: 5.51 z-score

Question: “CCGATTAACATCACGGGATTTCGTGATGTTAATCGGGTCTTGATTCGCTTGACGCTGCTG” was tested. Which binding signal did it give?
Answer: 1.77 z-score

Question: “CCGATTAACATCAAACCTTCCCCTGATGTTAATCGGGTCTTGATTCGCTTGACGCTGCTG” was tested. Which binding signal did it give?
Answer: 4.68 z-score

Question: For “CCGATTAACATCAGGCAAGCCCCTGATGTTAATCGGGTCTTGATTCGCTTGACGCTGCTG”, which binding signal is on record?
Answer: 2.62 z-score

Question: Which binding signal does the source give for “CCGATTAACATCAGGGATTGCCCTGATGTTAATCGGGTCTTGATTCGCTTGACGCTGCTG” here?
Answer: 4.32 z-score

Question: “CCGATTAACATCAGGGAGTTCACTGATGTTAATCGGGTCTTGATTCGCTTGACGCTGCTG” was tested. Which binding signal did it give?
Answer: 2.23 z-score

Question: How did the binding signal turn out when “CCGATTAACATCAGAAATACCCATGATGTTAATCGGGTCTTGATTCGCTTGACGCTGCTG” was run?
Answer: 4.24 z-score

Question: Which binding signal does the source give for “CCGATTAACATCAGGAAATCACCTGATGTTAATCGGGTCTTGATTCGCTTGACGCTGCTG” here?
Answer: 2.81 z-score

Question: Which binding signal does the source give for “CCGATTAACATCAGGGTTTTTAGTGATGTTAATCGGGTCTTGATTCGCTTGACGCTGCTG” here?
Answer: 2.02 z-score

Question: Which binding signal does the source give for “CCGATTAACATCAGGGGCTTCACTGATGTTAATCGGGTCTTGATTCGCTTGACGCTGCTG” here?
Answer: 3.16 z-score

Question: Which binding signal does the source give for “CCGATTAACATCAAGGGGGGTTATGATGTTAATCGGGTCTTGATTCGCTTGACGCTGCTG” here?
Answer: 5.81 z-score

Question: How did the binding signal turn out when “CCGATTAACATCAGGAAGCCCCATGATGTTAATCGGGTCTTGATTCGCTTGACGCTGCTG” was run?
Answer: 4.01 z-score

Question: With “CCGATTAACATCAGGAAATTACCTGATGTTAATCGGGTCTTGATTCGCTTGACGCTGCTG” as the sequence, how does the binding signal read?
Answer: 1.96 z-score

Question: “CCGATTAACATCAAGGGAACCCCTGATGTTAATCGGGTCTTGATTCGCTTGACGCTGCTG” was tested. Which binding signal did it give?
Answer: 5.4 z-score

Question: Which binding signal does the source give for “CCGATTAACATCAGATCCCCCCCTGATGTTAATCGGGTCTTGATTCGCTTGACGCTGCTG” here?
Answer: 8.16 z-score
